These results are taken from PubChem BioAssay AID463173 (ICCB-Longwood Screening Facility, Harvard Medical School, 2010).

In all, about 52,000 compounds went through this assay and about 1,700 (3.3%) were called active. The sample holds actives, similar compounds and a random draw of the others, so the mix is not that of the screen. Unmarked numbers belong to inactive results. No stated cut-off is given here; in the data, active means survival mostly below about 52% (no sharp cut-off); inactive means mostly above about 56%.

The assay relates to Wild type. The assay can be described thus: growth inhibition of S. aureus wild type versus tarO mutant, primary screen, teichoic acid synthesis inhibitors, RN4220, OD600 (AID 463173). As to conditions: S. aureus RN4220 wild type/DeltatarO growth, OD600, 18 h, active compounds read low, screened at 18.75 µg/mL (by protocol).
Regarding `COc1ccc(-c2noc(CN(C(=O)c3cc(OC)c(OC)cc3OC)C(C)C)n2)cc1`, the survival was 86%. As for `COc1ccccc1NC(=O)C(=O)NCC(c1ccc2c(c1)OCO2)N1CCN(C)CC1` (stereo not given), the survival was 81%. Regarding `Cc1ccc(-n2ncc(C(=O)N3CCN(Cc4ccccc4)CC3)c2C2CCN(C(=O)OC(C)(C)C)CC2)cc1`, the survival was 124%. In the case of `Cc1cc(S(=O)(=O)C(CNC(=O)COc2ccccc2)c2cccs2)ccc1F` (stereo not given) it was 153%; in that of `CCCc1noc(-c2ccc(N3CCCCC3)c([N+](=O)[O-])c2)n1`, 77%; in that of `C=CCC1Cc2ccccc2C(CC=C)N1` (stereo not given), 100%. Next, `Cc1cc(F)ccc1S(=O)(=O)Nc1ccc2oc3c(c2c1)CC(C)CC3` (stereo not given): -6% (active); `O=c1c2[nH]c3ccccc3c2nc(SCc2cccc(F)c2)n1-c1ccccc1`: 53%. In the case of `COc1cc(NC(=O)CNC(=O)Cn2ccc3ccccc3c2=O)cc(OC)c1OC` it was 130%; in that of `COc1ccc(-n2c(SCC(=O)Nc3ccc4c(c3)OCO4)nc3c([nH]c4ccccc43)c2=O)cc1`, 81%. Turning to `CCOC(=O)c1cccc(NC(=O)N2CC(CC)Sc3ccccc32)c1` (stereo not given), the survival was 84%. Next, `Cc1ccc(C(=O)Nc2ccccc2C(=O)OCc2cc(=O)n3nc(C4CC4)sc3n2)cc1`: 87%. In the case of `Cc1ccc(-c2nc(S(=O)(=O)c3ccc(F)cc3)c(N3CCN(c4ccccc4)CC3)o2)cc1` it was 89%. Take `COc1ccc2cc(C(=O)NCc3ccc4c(c3)CCN4C(=O)c3ccccc3)[nH]c2c1`: the survival was -3% (active). In the case of `CCCNC(=O)CCSc1nc(-c2ccc3c(c2)OCO3)cc(C(F)(F)F)n1`, the survival was 84%.

Take `Cc1ccc(CN2CCN(C3CCN(C(=O)OC(C)(C)C)CC3)C(=O)C2=O)cc1`: the survival is 124%. On to `CCOc1ccc(CCNC(=O)C2COc3ccccc3C2)cc1OCC` (stereo not given), for which the survival is -2% (active).

As to `Cc1ccc(C2CCN(C(=O)Nc3ccc(Cl)cc3)C2)cc1` (stereo not given), the survival is 71%. As for `Cc1nn(C(=O)c2cccc([N+](=O)[O-])c2C)c(C)c1S(=O)(=O)N1CCCCCC1`, the survival was -4% (active). In the case of `Cc1ccc(C(=O)c2oc3ccccc3c2NC(=O)Cc2ccccc2)cc1` it was 53%. Next, `COCCNC(=O)C1=CC(c2ccc3c(c2)OCO3)=NS(=O)(=O)N1C`: 103%; `Cc1cc2ccccc2n1-c1ccc(C(=O)N2CCC(C(=O)NCc3ccc(F)cc3)CC2)s1`: 1% (active); `O=C(Cn1cc(S(=O)(=O)N2CCN(c3ccccc3F)CC2)c2ccccc2c1=O)Nc1ccc(F)cc1Cl`: 129%.

On to `O=C(CN1C(=O)CCn2nc(-c3ccccc3)cc21)NCc1ccccc1`, for which the survival is 124%.

In the case of `CCc1cccc(NC(c2ccccc2)c2nnc(-c3ccccc3F)o2)c1` (stereo not given), the survival is 1% (active). In the case of `CCC(Oc1ccccc1-c1nnc(-c2ccccc2)o1)C(=O)Nc1ccc(C(C)=O)cc1` (stereo not given) it was 118%; in that of `Cc1cccc(-n2c(-c3ccco3)nc3c(cnn3-c3ccccc3C)c2=O)c1`, 132%; in that of `Cc1ccc(CCNC(=O)c2cc3c(=O)oc4ccccc4c3s2)cc1`, 73%. Next, `CCn1c(SC)nnc1C1CCCN(C(=O)c2ccccc2-c2ccccc2)C1` (stereo not given): 120%. In the case of `COc1ccc(CCNc2nccn(-c3ccc(C)c(C)c3)c2=O)cc1OC` it was 83%; in that of `CCN1c2ccccc2-c2nc(SCC(=O)NCc3ccc(C)cc3)ncc2S1(=O)=O`, 79%; in that of `Cc1ccccc1CN1CCc2nc(N3CCN(c4ncccn4)CC3)ncc2C1`, 75%.

Regarding `CCCc1nn2c(=O)cc(COC(=O)c3ccc(NC(=O)COc4ccccc4F)cc3)nc2s1`, the survival is 121%. Next, `CCOC(=O)c1ccccc1NS(=O)(=O)c1c(-c2ccc(C)cc2)csc1C(=O)OC`: 134%; `CC1(C)C(=O)N(CC(=O)Nc2ccc(Cl)cc2)c2ccccc21`: 59%. As for `CCOc1ccc(CCNC(=O)c2cc3cc4ccc(OC)cc4nc3s2)cc1OCC`, the survival was 101%. Next, `CCc1ccccc1N(C)C(=O)c1cc2c(s1)-c1c(C)cccc1OC2`: 69%; `CCOc1ccc(-c2c(C)nn3c(C)c(C(=O)Nc4cc(C)cc(C)c4)cnc23)cc1OCC`: 133%; `COc1ccc(N2CCN(c3ccc(-c4nc(-c5cccc(C)c5)no4)cc3[N+](=O)[O-])CC2)cc1`: 89%. In the case of `Cc1ccc(C)n1-c1nnc(N2CCCC(C(=O)NCc3cccc(F)c3)C2)s1` (stereo not given) it was 81%. On to `COc1cccc2sc(N3CCN(C(=O)CS(=O)(=O)c4ccc(Cl)cc4)CC3)nc12`, for which the survival is -6% (active). Next, `CCOc1ccc(-c2nc(SCC(=O)NC3CCCC3)c(-c3ccccc3)[nH]2)cc1OC`: 73%. In the case of `COc1cccc(-n2ccnc2SCC(=O)Nc2c(C)cc(C)cc2C)c1` it was 113%. In the case of `Cc1nn(Cc2ccccc2)c(C)c1NC(=O)c1cc(C(C)C)on1` it was 77%; in that of `Cc1cc(C)cc(C(=O)Nc2cc(C(F)(F)F)ccc2N2CCN(c3ccccc3)CC2)c1`, 78%.

On to `Oc1cccc(Nc2nc(-c3ccccc3)nc3ccccc23)c1`, for which the survival was 19%. Next, `CCN1CCOC(=O)C1CC(=O)Nc1ccc(C(C)=O)cc1` (stereo not given): 65%; `CC(=O)c1c(C)oc2ccc(NS(=O)(=O)c3ccc(C(C)C)cc3)cc12`: 86%; `COc1ccc(Nc2ncnc3c2nc2n3CCCC2)cc1Cl`: 59%. Next, `CCc1cccc(C)c1NC(=O)c1cc(S(=O)(=O)N2CCN(c3ccccc3)CC2)ccc1F`: 73%; `CC(C)(C)OC(=O)N1CCC(c2nnc(SCc3ccccc3)o2)CC1`: 83%; `CC1CCCCN1S(=O)(=O)c1ccc(NC(=O)C2COc3ccccc3O2)cc1` (stereo not given): 125%.

As to `O=C(CN1c2ccccc2S(=O)(=O)c2ccccc21)Nc1ccccc1Cl`, the survival is 65%. In the case of `CCOC(=O)Cn1c(=N)n(Cc2ccc(C(C)(C)C)cc2)c2ccccc21` it was 95%. Next, `CCCn1c2ccccc2c2cnn(CC(=O)NCCCOC(C)C)c(=O)c21`: -6% (active); `COc1cc(C2Nc3c(C)cc(C)cc3-c3cc(C)nn32)cc(OC)c1O` (stereo not given): 97%. In the case of `COCCN1C(=O)c2[nH]nc(-c3ccccc3O)c2C1c1ccc(OCc2ccccc2)c(OC)c1` (stereo not given) it was 43%; in that of `COc1ccc(-n2ncc3c(NC4CCCC4)ncnc32)cc1`, 129%; in that of `CC1=CC(C)C2C(=O)N(c3ccccc3)C(=O)C2C1` (stereo not given), 111%. As for `O=c1[nH]c2ccc(NCc3ccc(-c4ccc(Cl)cc4)o3)cc2[nH]1`, the survival was 111%. In the case of `Cc1nc2nc(SCC(=O)Nc3ccccc3Cl)nn2c(C)c1Cc1ccccc1` it was -3% (active); in that of `Cc1ccc(Cl)cc1N1CCN(C(=O)c2c(C)oc3ncnc(N4CCOCC4)c23)CC1`, 69%. In the case of `CC(C)c1nnc(NC(=O)c2nc(SCc3ccc(F)cc3)ncc2Cl)s1` it was 58%; in that of `COc1ccc(CCNc2nc(SCc3cccc(F)c3)nc3ccccc23)cc1OC`, 80%; in that of `Cn1c(-c2cccc(Br)c2)cnc1NCc1cccc(F)c1`, 27%. In the case of `O=C(c1cnc2cc(-c3ccccc3)nn2c1)c1cc([N+](=O)[O-])ccc1O` it was 19% (active). Turning to `Cc1[nH]n2c(=O)cc(-c3ccccc3Cl)nc2c1-c1ccccc1`, the survival is -13% (active). In the case of `COc1ccc(C(CC(=O)Nc2cccc(C)c2C)N2Cc3ccccc3C2=O)cc1` (stereo not given) it was 68%. In the case of `COc1ccc(-n2ccnc(NCc3cccs3)c2=O)cc1OC` it was 80%; in that of `COc1ccc(NC(=O)C2=C(C)Nc3nc(SCc4ccc(Cl)cc4)nn3C2c2cccc(OC)c2OC)cc1` (stereo not given), 60%.

Turning to `CCOC(=O)C(Cc1c[nH]c2ccccc12)NC(=O)COc1ccc(CC)cc1` (stereo not given), the survival was 32%.

`Cc1c(C(=O)Nc2cccc(-c3nc4ccccc4s3)c2)oc2ccccc12`: the survival was 98%. In the case of `OCCN(CCO)c1ncnc2c1cnn2-c1ccc(F)cc1` it was 1% (active); in that of `CCCNC(=O)Cn1c(=O)c2cccn2c2cccnc21`, 89%; in that of `Cc1ccc(CNC(=O)CCC(=O)N2CC3CCCN3c3ccccc32)cc1` (stereo not given), 82%.

Regarding `O=C(CSc1nnc(-c2ccncc2)n1-c1ccccc1)Nc1ccc(F)cc1`, the survival was 72%.

With `Cc1nn(CC(=O)NCCc2ccc(Cl)cc2)c(=O)c2cc3cc(F)ccc3n12`, the survival was 74%. With `COc1ccc(CNC(=O)CSc2n[nH]c(-c3ccc(F)cc3)n2)cc1`, the survival was 120%.

Consider `S=c1nc[nH]c2c1[nH]c1ccccc12`, for which the survival was 98%. Next, `Cc1ccc(NC(=O)c2c(C)nc3sc(C(=O)Nc4ccc(F)cc4)c(N)c3c2-c2ccccc2Cl)c(C)c1`: 65%; `Cc1ccc2ccc3cc(C(=O)N4CCN(c5ccccc5)CC4)nc3c2[nH]1`: 128%; `COc1ccc(OCC(=O)NC2CC(=O)N(c3cccc(OC)c3)C2)cc1` (stereo not given): -3% (active).

As for `Cc1nn(-c2ccccc2)c2sc(C(=O)Nc3cccc(Cl)c3)cc12`, the survival was 5% (active). As for `O=C(NCc1ccccc1)C(=O)NCC(c1ccco1)S(=O)(=O)c1cccs1` (stereo not given), the survival was 70%. Consider `COc1ccc(CNC(=O)Cc2c(C)c3cc4c(C)coc4cc3oc2=O)cc1`, for which the survival is 88%. Next, `Cc1ccccc1Nc1c(-c2ccco2)nc2c(C)cccn12`: 1% (active); `CC1CCN(C(=O)Cn2c(=O)oc3cc(S(=O)(=O)N4CCCCC4)ccc32)CC1`: 83%. In the case of `COc1ccccc1N1CCN(C(=O)CN2C(=O)COc3ccc(S(=O)(=O)N4CCC(C)CC4)cc32)CC1` it was 98%. As to `Cc1cc(C(F)F)n2ncc(C(=O)NCc3ccccc3)c2n1`, the survival is 108%. Next, `CSc1cccc(NC(=O)c2cccc(N3CCCS3(=O)=O)c2)c1`: 115%.
